# Test results taken from PubChem BioAssay (NCATS).
# Results filed as inconclusive are left out. A number with no mark means an inactive call. Calls of active or inactive are those of the source. Calls follow the shape of the dose curve; as a rule, active = well fitted inhibition curve with a large enough effect; inconclusive = small, poorly fitted or top-dose-only effect; inactive = flat fitted curve, though single readings scatter.
# Tested on: NIH3T3
# Test: Cytotoxic Profiling of Annotated Libraries Using Quantitative High-Throughput Screening (AID 1296008); also: nearly all actives have a fitted effect of over 60% in size
# Conditions: Five cell lines viability, CellTiter-Glo ATP luminescence, 48-72 h; max response: hits give low values
# Summary of the method: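 Cells exposed to compounds for 48 or 72 hr at 37 degrees Celsius. Viability read as ATP-coupled luminescence with CellTiter-Glo after 10 min at room temperature.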
# % is scaled to controls: 0 for no effect and ±100 for the full control effect.
SMILES,max response,outcome
O=S(=O)(c1ccc(Cl)cc1)N1CCN(c2ccnc3cc(Cl)ccc23)CC1,3.17%,–
CC(C)(O)C(=O)N1CCN(c2ccc(C(F)(F)F)c(C3=C(c4c[nH]c5ccccc45)C(=O)NC3=O)c2)CC1,-9.17%,–
C=C1CC[C@@H]2[C@](C)(CO)[C@H](O)CC[C@@]2(C)[C@@H]1/C=C/C1=CCOC1=O,-1.38%,–
COc1cc2ncc(-c3ccccc3)nc2cc1OC,–,inactive
COC1C(O)C(OC2CCC3(C)C(CCC45CCC6C7(COC(=O)C7)OC4(O)C6(C)CCC35)C2)OC(C)C1OC1OC(CO)C(OC2OC(CO)C(O)C(O)C2O)C(O)C1O (stereo not given),1.1%,–
O=C(Nc1cc(C(F)(F)F)cc(C(F)(F)F)c1)c1cnc(Cl)nc1C(F)(F)F,-1.85%,–
COc1cc(CCc2ccc(OCC=C(C)C)cc2)cc(OC)c1OC,-1.52%,–
COC(=O)c1ccc2c(c1)nc(NC(=O)c1ccccc1)n2CCCc1ccccc1,1.52%,–
Nc1nc2c(c(N3CC[C@@H](N)C3)n1)CCCc1ccccc1-2,-2.56%,–
CC(=O)OC1CC(O)(C(C)C)C2C(OC(=O)c3ccc(O)cc3)C=C(C)C(=O)CC12C (stereo not given),0.784%,–
C/C=C/C=C/c1cc2c(C=O)c(O)c(CC=C(C)C)cc2o1,1.86%,–
O=C(Nc1ccccc1)N1CCN(c2nc(-c3ccccc3)ns2)CC1,-11.1%,–
C#CCOc1ccc2c(c1)c(-c1ccc(C(C)C)cc1)nc(=O)n2C(C)C,-1.76%,–
C/C=C\NC(=O)C1NC(=O)C(CC(N)=O)NC(=O)C(NC(=O)C(=O)C(C)CC)Cc2ccc(O)c(c2)-c2cccc3c2NC(=O)C3(O)C1O (stereo not given),-19%,–
Cc1cc(C)nc(SCC(=O)Nc2ncc(Cc3cccc4ccccc34)s2)n1,-0.172%,–
